# Measurements from PubChem BioAssay (NCI).
# The panel holds about 83,000 compounds, 20% with a hit somewhere; the sample as a whole holds those more often.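 Assay: single dose, 48 h. Readout: percent growth (0 = no net growth; negative = cell death). Active: <10.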 A number with no mark means an inactive call. Calls of active or inactive are those of the source.
# Tests used:
# Experiment in all cases: NCI-60 one-dose screen, 48 h (100 = growth as untreated, 0 = no growth, -100 = all killed)
# Settings in all cases: 10 µM unless noted
# NCI-H23 lung = test system: NCI-H23 lung
# NCI-H226 lung = test system: NCI-H226 lung
# NCI-H322M lung = test system: NCI-H322M lung
# HOP-62 NSCLC = test system: HOP-62 NSCLC
# NCI-H460 lung = test system: NCI-H460 lung
# HOP-92 NSCLC = test system: HOP-92 NSCLC
# NCI-H522 lung = test system: NCI-H522 lung
# A549/ATCC NSCLC = test system: A549/ATCC NSCLC
# 786-0 renal = test system: 786-0 renal
# COLO 205 colon = test system: COLO 205 colon
# DU-145 prostate = test system: DU-145 prostate
# K-562 leukemia = test system: K-562 leukemia
# MALME-3M melanoma = test system: MALME-3M melanoma
# MDA-MB-231 breast = test system: MDA-MB-231 breast
# RXF 393 renal = test system: RXF 393 renal
# SF-268 CNS = test system: SF-268 CNS
# SF-295 CNS = test system: SF-295 CNS
# SF-539 CNS = test system: SF-539 CNS
# UACC-257 melanoma = test system: UACC-257 melanoma
# M14 melanoma = test system: M14 melanoma
Compound,growth (NCI-H23 lung),growth (NCI-H226 lung) [%],growth (NCI-H322M lung) [%],growth (HOP-62 NSCLC) [%],growth (NCI-H460 lung),growth (HOP-92 NSCLC) [%],growth (NCI-H522 lung),growth (A549/ATCC NSCLC) [%],growth (786-0 renal),growth (COLO 205 colon),growth (DU-145 prostate),growth (K-562 leukemia),growth (MALME-3M melanoma),growth (MDA-MB-231 breast),growth (RXF 393 renal),growth (SF-268 CNS) [%],growth (SF-295 CNS) [%],growth (SF-539 CNS),growth (UACC-257 melanoma) [%],growth (M14 melanoma)
COc1ccc(C(C)c2cc(OC)c(OC)c(OC)c2)cc1 (stereo not given),28.9%,80.2,44.6,35.4,4.97% (active),49,9.34% (active),18.6,22.6%,-15.2% (active),9.97% (active),7.1% (active),67.5%,30.5%,24.7%,37.5,15.6,-7.56% (active),53,7.54% (active)
C=C1C(=O)O[C@H]2[C@H]1CC/C(COC(=O)CCCCCCCC(=O)OC/C1=C/CC[C@@]3(C)O[C@H]3[C@H]3OC(=O)C(=C)[C@@H]3CC1)=C\CC[C@@]1(C)O[C@@H]21,2.7% (active),47,84.7,79.2,61.4%,17.9,-71.1% (active),82.6,4.86% (active),-61.6% (active),27.8%,3.32% (active),-19.7% (active),-10.3% (active),-70.6% (active),30.9,86.7,-1.74% (active),58.2,8.2% (active)
C=C(C)[C@@H]1CC[C@]2(C(=O)O)CC[C@]3(C)[C@H](CC[C@@H]4[C@@]5(C)C[C@@H](CC#Cc6ccc(Cl)cc6)C(=O)C(C)(C)[C@@H]5CC[C@]43C)[C@@H]12,28.5%,40.2,55.6,54.7,34.8%,67.9,12.6%,31.3,60.5%,53.8%,39.4%,28.8%,21.2%,6.05% (active),62.4%,74.1,41.3,57%,75.6,1.24% (active)
Cc1cccc(C)c1NCc1nnc(-c2ccco2)o1,89%,80.5,91.1,80.2,97%,83.4,72.8%,86.8,105%,103%,99.9%,100%,85.2%,79.7%,102%,93.5,92.4,97.7%,98.7,99%
NCCN1CCNCC1,94.6%,89.6,116,103,108%,100,91.4%,102,101%,122%,104%,106%,109%,105%,135%,102,109,95.6%,25.9,101%
CCc1c(C(=O)N[C@@H](C(=O)OCc2ccccc2)C(C)O)[nH]c2ccc(Cl)cc12 (stereo not given in full),80.1%,21.7,75,65.8,13.8%,74.5,77.1%,69.6,11.1%,48.7%,86.5%,104%,69.7%,61.3%,83.8%,84.3,52.1,71.4%,109,88.3%
CN1CCN(CC#CCOC(=O)CNC(=O)[C@]23CCC(C)(C)C[C@H]2C2=CC[C@@H]4[C@@]5(C)CC[C@H](O)C(C)(C)[C@@H]5CC[C@@]4(C)[C@]2(C)CC3)CC1,94.2%,93.5,94.2,90.4,96.4%,88.7,87.8%,79.2,80.3%,85.4%,96.7%,70.1%,92.5%,95.5%,78.1%,88,96.9,83.5%,95.1,96.8%
